According to PubChem BioAssay (Tox21):
Several values for one entry are separate records, joined by “and”; a condition that tells them apart may be missing. Equal values may be shown once. Records with an inconclusive call do not appear. Where a structure was tested more than once in an assay, its records may differ in their call. Activity calls are given as the source filed them. Unless noted, calls follow the shape of the dose curve; as a rule, active = well fitted curve in the direction sought with a large enough effect in the repeat runs; inconclusive = weak or mixed curves; inactive = no such curve, though single readings can be large; an effect the other way counts as inactive or inconclusive.

Legend:
[1] = qHTS assay to identify small molecule antagonists of the thyroid receptor (TR) signaling pathway - cell viability counter screen (AID 743064); also: nearly all actives have a fitted effect of over 50% in size; also: potency is read from the fitted curve at half-maximal effect
In short: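 CellTiter-Fluor readout, 30 min at 37 °C/5% CO2, following 23.5 h incubation of GH3.TRE-Luc cells with test compound and 1 nM T3 (final).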

[2] = qHTS assay to identify small molecule antagonists of the thyroid receptor (TR) signaling pathway (AID 743065); also: nearly all actives have a fitted effect of over 55% in size; also: potency is read from the fitted curve at half-maximal effect; as to activity, negative = inhibition: series mostly up to about 70 µM
In short: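 GH3.TRE-Luc rat pituitary cells carrying two TR response elements driving luciferase were plated for 4 h, given compound plus 1 nM T3 (final), and incubated 23.5 h at 37 C. ONE-Glo luminescence measured reporter inhibition; CellTiter-Fluor fluorescence tracked cytotoxicity.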

[3] = tested on: thyroid hormone receptor (rat, GH3 cells); experiment: qHTS assay to identify small molecule agonists of the thyroid receptor (TR) signaling pathway (AID 743066; calls by dose curve)
[4] = target: Estrogen receptor (Homo sapiens) (UniProt P03372); experiment: qHTS assay to identify small molecule antagonists of the estrogen receptor alpha (ER-alpha) signaling pathway (AID 743069; active = well fitted curve in the direction sought with a large enough effect in the signal ratio in the repeat runs, not every such curve was filed as active; the % refers to the signal ratio)
In short: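 HEK293 cells stably carrying an ER-alpha-UAS-bla beta-lactamase reporter were pre-cultured overnight in 2% charcoal-stripped FBS medium. Test compounds in DMSO were added together with 17beta-estradiol for 18 hr at 37C. Read-out was fluorescence after 2 hr with LiveBLAzer B/G FRET substrate at room temperature.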

[5] = qHTS assay to identify small molecule antagonists of the estrogen receptor alpha (ER-alpha) signaling pathway - cell viability counter screen (AID 743074; calls by dose curve; also: nearly all actives have a fitted effect of over 45% in size)
[6] = target: Estrogen receptor (Homo sapiens) (UniProt P03372); experiment: qHTS assay to identify small molecule agonists of the estrogen receptor alpha (ER-alpha) signaling pathway (AID 743075; calls by dose curve)
[7] = target: Estrogen receptor (Homo sapiens) (UniProt P03372); experiment: qHTS assay to identify small molecule agonists of the estrogen receptor alpha (ER-alpha) signaling pathway using the BG1 cell line (AID 743079); also: nearly all actives have a fitted effect of over 20% in size
[8] = qHTS assay to identify small molecule antagonists of the estrogen receptor alpha (ER-alpha) signaling pathway using the BG1 cell line (AID 743080; calls by dose curve;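 also: BG1 cells stimulated with 17beta-estradiol alongside compound; series mostly up to about 70 µM; nearly all actives have a fitted effect of over 25% in size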)
In short: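 Luminescence from a 4×ERE-luciferase reporter in BG1-Luc-4E2 cells served as read-out. Cells, pre-cultured 5 days in stripped-serum phenol-red-free medium, were exposed to compound with 17beta-estradiol co-stimulation for 21.5 h at 37 C.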

[9] = qHTS assay to identify small molecule antagonists of the estrogen receptor alpha (ER-alpha) signaling pathway using the BG1 cell line - cell viability counter screen (AID 743081);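 also: compound given together with 17beta-estradiol as the ER stimulus; series mostly up to about 70 µM; nearly all actives have a fitted effect of over 45% in size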
[10] = target: Aromatase (Homo sapiens) (UniProt P11511); experiment: qHTS assay to identify aromatase inhibitors (AID 743083); also: series mostly up to about 70 µM; nearly all actives have a fitted effect of over 55% in size
[11] = qHTS assay to identify aromatase inhibitors - cell viability counter screen (AID 743084);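 also: cells stimulated with testosterone during compound exposure; nearly all actives have a fitted effect of over 55% in size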; also: potency is read from the fitted curve at half-maximal effect
[12] = target: Aryl hydrocarbon receptor (Homo sapiens) (UniProt P35869); experiment: qHTS assay to identify small molecule that activate the aryl hydrocarbon receptor (AhR) signaling pathway (AID 743085);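 also: HG2L7.5c1 human HepG2 liver cells with stably integrated DRE-driven firefly reporter; series mostly up to about 70 µM; nearly all actives have a fitted effect of over 15% in size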
In short: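 Stably transfected human liver carcinoma cells (HG2L7.5c1; 20 DRE-firefly luciferase) were incubated 5 h, dosed, and kept 24 h at 37C. Agonism was scored from increased luciferase luminescence.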

[13] = qHTS assay to identify small molecule that activate the aryl hydrocarbon receptor (AhR) signaling pathway - cell viability counter screen (AID 743086);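 also: HepG2 liver cells carrying the AhR DRE luciferase reporter; series mostly up to about 70 µM; nearly all actives have a fitted effect of over 45% in size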
In short: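 HepG2-AhR-luc (HG2L7.5c1) cells, 4000/well, were preincubated 5 h at 37C, exposed to compound in qHTS format for 24 hr at 37C, then given CellTiter-Fluor for 30 min; viability was read as fluorescence in the reporter wells.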

[14] = target: Peroxisome proliferator-activated receptor gamma (Homo sapiens) (UniProt P37231); experiment: qHTS assay to identify small molecule antagonists of the peroxisome proliferator-activated receptor gamma (PPARg) signaling pathway (AID 743191; calls by dose curve; also: series mostly up to about 63 µM; nearly all actives have a fitted effect of over 30% in size)
In short: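 GeneBLAzer PPARg UAS-bla HEK293H cells carrying a UAS-driven beta-lactamase reporter were plated at 3000 cells/well, preincubated 5 h at 37C, then given compound for 17 h at 37C; LiveBLAzer B/G FRET substrate was read after 1 h at room temperature.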

[15] = qHTS assay to identify small molecule antagonists of the peroxisome proliferator-activated receptor gamma (PPARg) signaling pathway - cell viability counter screen (AID 743194); also: nearly all actives have a fitted effect of over 55% in size
In short: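 PPARg-UAS-bla HEK293H cells were plated, rested 5 h at 37 C, then treated with compounds plus rosiglitazone (50 nM final) for 17 h at 37 C; viability was then read by CellTiter-Glo luminescence after 30 min at room temperature.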

[16] = qHTS assay for small molecule agonists of the antioxidant response element (ARE) signaling pathway (AID 743202; active = well fitted activation curve with a large enough effect in the signal ratio in the repeat runs, not every such curve was filed as active; the % refers to the signal ratio)
In short: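 Read-out: LiveBLAzer B/G FRET substrate fluorescence after 2 h at room temperature, following 16 h compound treatment at 37 C of HepG2 cells carrying an ARE-driven beta-lactamase reporter.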

[17] = qHTS assay for small molecule agonists of the antioxidant response element (ARE) signaling pathway - cell viability counter screen (AID 743203; calls by dose curve; also: nearly all actives have a fitted effect of over 55% in size)
In short: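 ARE-bla HepG2 cells were plated, rested 5 h at 37C/5% CO2, then exposed to compounds in DMSO for 16 h. Viability was read as CellTiter-Glo luminescence after 30 min at room temperature, in the same wells as the ARE screen.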

[18] = qHTS assay for small molecule activators of the heat shock response signaling pathway (AID 743210; active = well fitted activation curve with a large enough effect in the signal ratio in the repeat runs, with a control signal flat, not every such curve was filed as active; the % refers to the signal ratio; also: series mostly up to about 63 µM)
In short: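 HSE-bla HeLa cells (beta-lactamase reporter under heat shock response elements) were exposed to compounds for 5 h at 37 C, then loaded with LiveBLAzer B/G FRET substrate for 2.5 h at room temperature before fluorescence reading.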

[19] = qHTS assay for small molecule activators of the heat shock response signaling pathway - cell viability counter screen (AID 743209); also: nearly all actives have a fitted effect of over 50% in size
In short: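 HSE-bla HeLa cells plated overnight, then exposed to Tox21 compounds (23 nL in DMSO) for 5 h at 37 C. After the bla reporter read, CellTiter-Glo was added in the same wells and luminescence read after 30 min at room temperature.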

[20] = target: Peroxisome proliferator-activated receptor gamma (Homo sapiens) (UniProt P37231); experiment: qHTS assay to identify small molecule agonists of the peroxisome proliferator-activated receptor gamma (PPARg) signaling pathway (AID 743094; active = well fitted activation curve with a large enough effect in the signal ratio in the repeat runs, not every such curve was filed as active; the % refers to the signal ratio)
In short: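 GeneBLAzer PPARg UAS-bla HEK293H cells were plated, rested 5 h, then exposed to compounds for 17 h at 37C. Beta-lactamase activity was read by LiveBLAzer B/G FRET substrate fluorescence after 1 h at room temperature.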
% is scaled to controls: 0 for no effect and ±100 for the full control effect.

Sequence of Estrogen receptor (Homo sapiens) (P03372 whole entry, looked up): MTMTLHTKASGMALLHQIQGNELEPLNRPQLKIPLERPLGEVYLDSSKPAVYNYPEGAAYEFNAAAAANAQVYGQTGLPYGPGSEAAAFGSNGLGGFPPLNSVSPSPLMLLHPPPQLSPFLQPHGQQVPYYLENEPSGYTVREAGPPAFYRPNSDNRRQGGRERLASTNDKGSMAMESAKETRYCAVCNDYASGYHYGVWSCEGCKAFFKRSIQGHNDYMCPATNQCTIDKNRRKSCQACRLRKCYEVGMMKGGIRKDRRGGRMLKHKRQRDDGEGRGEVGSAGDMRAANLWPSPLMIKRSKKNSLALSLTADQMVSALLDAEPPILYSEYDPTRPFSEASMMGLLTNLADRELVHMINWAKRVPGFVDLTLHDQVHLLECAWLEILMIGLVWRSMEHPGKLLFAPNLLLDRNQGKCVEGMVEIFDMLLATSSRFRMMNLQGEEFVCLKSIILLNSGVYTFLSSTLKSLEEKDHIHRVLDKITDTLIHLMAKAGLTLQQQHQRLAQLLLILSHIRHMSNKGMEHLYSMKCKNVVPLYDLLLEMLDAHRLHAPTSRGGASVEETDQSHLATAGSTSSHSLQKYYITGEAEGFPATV
Sequence of Aryl hydrocarbon receptor (Homo sapiens) (P35869 whole entry, looked up): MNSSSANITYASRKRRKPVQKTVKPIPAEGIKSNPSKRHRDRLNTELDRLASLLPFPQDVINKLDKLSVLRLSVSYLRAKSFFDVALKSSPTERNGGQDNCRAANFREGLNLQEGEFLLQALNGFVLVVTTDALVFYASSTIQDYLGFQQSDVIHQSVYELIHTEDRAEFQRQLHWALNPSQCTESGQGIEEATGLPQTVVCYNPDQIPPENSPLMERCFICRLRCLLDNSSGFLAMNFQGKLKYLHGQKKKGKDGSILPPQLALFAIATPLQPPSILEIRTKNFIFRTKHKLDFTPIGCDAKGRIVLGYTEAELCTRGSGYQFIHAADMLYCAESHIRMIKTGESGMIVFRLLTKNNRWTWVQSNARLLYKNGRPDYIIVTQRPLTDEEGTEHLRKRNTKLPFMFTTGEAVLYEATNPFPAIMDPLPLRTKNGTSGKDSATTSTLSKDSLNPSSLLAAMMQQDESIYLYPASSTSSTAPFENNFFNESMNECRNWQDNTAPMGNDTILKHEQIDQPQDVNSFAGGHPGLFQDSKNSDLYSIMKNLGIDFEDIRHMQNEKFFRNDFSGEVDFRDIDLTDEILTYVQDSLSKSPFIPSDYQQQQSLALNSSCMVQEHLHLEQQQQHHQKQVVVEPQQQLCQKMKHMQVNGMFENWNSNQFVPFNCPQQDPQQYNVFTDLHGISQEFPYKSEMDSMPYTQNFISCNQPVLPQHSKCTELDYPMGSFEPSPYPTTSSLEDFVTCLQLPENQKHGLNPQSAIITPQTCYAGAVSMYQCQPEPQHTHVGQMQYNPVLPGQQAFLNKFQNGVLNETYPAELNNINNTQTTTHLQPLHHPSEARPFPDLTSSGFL
Sequence of Aromatase (Homo sapiens) (P11511 whole entry, looked up): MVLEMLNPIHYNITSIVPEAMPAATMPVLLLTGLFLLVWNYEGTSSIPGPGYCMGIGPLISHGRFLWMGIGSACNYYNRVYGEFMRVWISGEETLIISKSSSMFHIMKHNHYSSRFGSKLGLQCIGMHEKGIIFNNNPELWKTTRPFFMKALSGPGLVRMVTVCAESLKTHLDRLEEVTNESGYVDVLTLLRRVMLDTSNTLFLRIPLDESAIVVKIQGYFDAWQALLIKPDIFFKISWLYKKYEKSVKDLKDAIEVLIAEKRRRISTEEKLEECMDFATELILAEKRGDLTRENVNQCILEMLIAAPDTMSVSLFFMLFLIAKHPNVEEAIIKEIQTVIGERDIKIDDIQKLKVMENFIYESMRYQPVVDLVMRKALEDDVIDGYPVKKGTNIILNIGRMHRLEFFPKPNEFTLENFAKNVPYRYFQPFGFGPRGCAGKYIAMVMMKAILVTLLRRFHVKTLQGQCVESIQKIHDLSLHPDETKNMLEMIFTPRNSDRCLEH
Sequence of Peroxisome proliferator-activated receptor gamma (Homo sapiens) (P37231 whole entry, looked up): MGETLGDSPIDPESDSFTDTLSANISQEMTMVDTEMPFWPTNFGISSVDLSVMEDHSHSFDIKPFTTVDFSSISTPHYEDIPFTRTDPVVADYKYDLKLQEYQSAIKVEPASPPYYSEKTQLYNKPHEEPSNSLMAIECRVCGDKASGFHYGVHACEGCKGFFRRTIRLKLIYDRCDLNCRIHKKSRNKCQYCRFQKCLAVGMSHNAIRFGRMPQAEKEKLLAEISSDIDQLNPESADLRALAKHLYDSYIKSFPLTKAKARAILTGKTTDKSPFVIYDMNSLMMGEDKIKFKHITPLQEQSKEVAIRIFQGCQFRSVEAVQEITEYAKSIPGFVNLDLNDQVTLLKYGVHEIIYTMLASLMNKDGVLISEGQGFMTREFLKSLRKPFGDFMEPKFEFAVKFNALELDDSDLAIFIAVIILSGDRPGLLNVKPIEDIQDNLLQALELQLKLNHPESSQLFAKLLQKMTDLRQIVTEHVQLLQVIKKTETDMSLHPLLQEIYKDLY

CC(C)c1ccc(S(=O)(=O)O)cc1
inactive: Potency [1] | Potency [2] | Potency [3] | Potency [4] | outcome [5] | Potency [6] | Potency [7] | Potency [8] | Potency [9] | Potency [10] | Potency [11] | Potency [12] | outcome [13] | outcome [14] | outcome [15] | Potency [16] | outcome [17] | Potency [18]

CC(C)(N)CO
inactive: Potency [1] | Potency [2] | Potency [3] | outcome [5] | Potency [6] | Potency [7] | Potency [8] | Potency [9] | Potency [10] | Potency [11] | Potency [12] | outcome [13] | outcome [14] | outcome [15] | Potency [16] | outcome [17] | outcome [19] | Potency [18]

COS(C)(=O)=O
inactive: Potency [1] | Potency [2] | Potency [3] | outcome [5] | Potency [6] | Potency [7] | Potency [8] | Potency [9] | Potency [10] | Potency [11] | Potency [12] | outcome [13] | outcome [20] | outcome [14] | outcome [15] | Potency [16] | outcome [17] | Potency [18]

O=C(O)c1cc(O)c(O)c(O)c1
inactive and 55 µM (active): Potency [1]
inactive and 49 µM (active): Potency [11]
inactive: Potency [2] | Potency [3] | Potency [4] | outcome [5] | Potency [6] | Potency [7] | Potency [8] | Potency [9] | Potency [10] | Potency [12] | outcome [20] | outcome [15] | outcome [17] | Potency [18]

O=S1(=O)CC=CC1
inactive: Potency [1] | Potency [2] | Potency [3] | outcome [5] | Potency [6] | Potency [7] | Potency [8] | Potency [9] | Potency [10] | Potency [11] | Potency [12] | outcome [13] | outcome [20] | outcome [14] | outcome [15] | Potency [16] | outcome [17] | Potency [18]

Cc1cc(C)c(C)cc1C
inactive: Potency [1] | Potency [2] | Potency [3] | Potency [4] | outcome [5] | Potency [6] | Potency [7] | Potency [8] | Potency [9] | Potency [10] | Potency [11] | Potency [12] | outcome [20] | outcome [14] | outcome [15] | Potency [16] | outcome [17] | Potency [18]

CCN(CC)CCCC(C)Nc1ccnc2cc(Cl)ccc12 (stereo not given)
inactive: activity change, negative = cytotoxic [1] -23.7% [at 8.44 µM] | activity, negative = inhibition [2] -19.4% [at 8.44 µM] | Potency [3] | outcome [5] | Potency [6] | Potency [7] | Potency [8] | Potency [9] | Potency [10] | Potency [11] | Potency [12] | outcome [13] | outcome [14] | outcome [15] | activation [16] -11.9% [at 8.36 µM] | viability change, negative = cytotoxic [17] -7.65% [at 8.36 µM] | outcome [19] | Potency [18]
active: Potency [2] 26.6 µM
